Consider 42 compounds from PubChem BioAssay (Tox21).

Records with an inconclusive call do not appear. Some structures have more than one record in an assay (separate samples or runs), and their calls can disagree. Calls of active or inactive are those of the source. Calls follow the shape of the full dose curve.

Assay [1] addresses Acetylcholinesterase (Homo sapiens) (UniProt P22303). The assay can be described thus: Acetylcholinesterase (AChE) small molecule antagonists: colormetric cell-based qHTS assay (AID 1347395). Also: nearly all actives have a fitted effect of over 30% in size. As to conditions: SH-SY5Y cells AChE activity, colorimetric (Ellman); series mostly up to 115 µM. In short, it runs like this:
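AChE inhibition read colorimetrically via DTNB–thiocholine in SH-SY5Y cells. Compound 30 min, substrate 90 min, both 37 C.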

The target is the same in assay [2]. The experiment in a line: Acetylcholinesterase (AChE) small molecule antagonists: enzyme-based qHTS assay (AID 1347397). Also: nearly all actives have a fitted effect of over 55% in size. Particulars: Potency: AChE enzyme activity inhibition; outcome: AChE enzyme activity inhibition; series mostly up to 115 µM. In outline: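 Absorbance-based detection of thiocholine with DTNB served as the read-out. Recombinant human AChE was exposed to compound for 30 min at RT before a 10 min RT incubation with acetylthiocholine.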
In general terms: qHTS replaces the single test concentration by a dilution series.

For assay [3] the target is unchanged. The experiment in a line: Acetylcholinesterase (AChE) small molecule antagonists: fluorescence cell-based qHTS assay (AID 1347398). Also: nearly all actives have a fitted effect of over 50% in size. Also: potency is read from the fitted curve at half-maximal effect. As to conditions: SH-SY5Y cells; Potency: AChE activity; outcome: AChE activity; series mostly up to 115 µM. In short, it runs like this: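 Fluorimetric cell-based assay: intact SH-SY5Y cells, 30 min compound preincubation at 37 C, acetylthiocholine substrate with thiol probe Thiolite Green, 40 min RT development, fluorescence 490/520 nm.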

Assay [4] has the same target. The assay can be described thus: Acetylcholinesterase (AChE) small molecule antagonists: enzyme-based qHTS assay with human liver microsomes (AID 1347399). Also: nearly all actives have a fitted effect of over 60% in size. Particulars: Potency: qHTS inhibition; outcome: qHTS inhibition; series mostly up to 115 µM. In short, it runs like this:
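Recombinant human AChE (50 mU/mL in the enzyme mix) and human liver microsomes (0.25 mg/mL final) were preincubated with compound and NADPH (0.25 mg/mL final) for 30 min at 37 C. Acetylthiocholine/DTNB was then added; thiocholine was read colorimetrically after 10 min at room temperature.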

Sequence of Acetylcholinesterase (Homo sapiens) (P22303 whole entry, looked up): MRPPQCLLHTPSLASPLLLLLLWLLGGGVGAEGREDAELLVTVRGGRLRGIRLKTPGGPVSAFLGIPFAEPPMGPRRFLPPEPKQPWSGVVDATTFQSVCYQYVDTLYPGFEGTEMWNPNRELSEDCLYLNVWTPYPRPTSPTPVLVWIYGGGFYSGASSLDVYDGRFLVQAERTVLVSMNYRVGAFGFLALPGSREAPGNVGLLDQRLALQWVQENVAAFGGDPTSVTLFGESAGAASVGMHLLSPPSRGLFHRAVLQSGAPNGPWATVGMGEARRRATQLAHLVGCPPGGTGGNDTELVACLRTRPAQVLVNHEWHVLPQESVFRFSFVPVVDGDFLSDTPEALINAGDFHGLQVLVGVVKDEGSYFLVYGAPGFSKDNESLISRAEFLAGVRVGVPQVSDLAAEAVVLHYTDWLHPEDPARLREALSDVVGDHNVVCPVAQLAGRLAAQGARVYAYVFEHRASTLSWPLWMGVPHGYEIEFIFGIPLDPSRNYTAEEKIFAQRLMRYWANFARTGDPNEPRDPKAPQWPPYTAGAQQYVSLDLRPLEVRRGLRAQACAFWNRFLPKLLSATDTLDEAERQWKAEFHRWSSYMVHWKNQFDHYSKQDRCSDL

With `O=S(=O)(O)CCCN1CCOCC1`, the Potency result in assay [1], in assay [2], in assay [3] and in assay [4] was “inactive” throughout.

As to `CCN(CC)CCSC(=O)C(c1ccccc1)c1ccccc1`, the Potency result in assay [1], in assay [2], in assay [3] and in assay [4] was “inactive” each time.

As for `C1CCN(CN2CCCCC2)CC1`, the Potency entry in assay [1], in assay [2], in assay [3] and in assay [4] was “inactive” throughout.

In the case of `CC(C)(c1ccc(Oc2ccc(N)cc2)cc1)c1ccc(Oc2ccc(N)cc2)cc1`, the Potency result in assay [1], in assay [2], in assay [3] and in assay [4] was “inactive” in each case.

Regarding `C=C(C)C(=O)OCCOCCOCCOC(=O)C(=C)C`, the Potency result in assay [1], in assay [2], in assay [3] and in assay [4] was “inactive” throughout.

As to `C[Si](C)O[Si](C)(C)O[Si](C)(C)O[Si](C)C`, the Potency entry in assay [1], in assay [2], in assay [3] and in assay [4] was “inactive” throughout.

With `O=C(O)Cc1cc(I)c(Oc2cc(I)c(O)c(I)c2)c(I)c1`, the Potency entry in assay [1], in assay [2], in assay [3] and in assay [4] was “inactive” each time.

Consider `CC(C)(C)NCCO`, for which the Potency entry in assay [1], in assay [2], in assay [3] and in assay [4] was “inactive” throughout.

As to `O=C(O)c1ccc(C(=O)O)c(C(=O)O)c1`, the Potency entry in assay [1], in assay [2], in assay [3] and in assay [4] was “inactive” each time.

With `CC(C)CCCC(=O)O`, the Potency entry in assay [1], in assay [2], in assay [3] and in assay [4] was “inactive” in each case.

In the case of `C(=C/c1ccccc1)/c1ccccc1`, the Potency entry in assay [1], in assay [2], in assay [3] and in assay [4] was “inactive” in each case.

For `Cc1ccc2ccc(Cl)cc2n1`, the Potency result in assay [1], in assay [2], in assay [3] and in assay [4] was “inactive” each time.

As for `CC(=O)c1cc2ccccc2s1`, the Potency result in assay [1], in assay [2], in assay [3] and in assay [4] was “inactive” in each case.

As to `C=C(C)C1CCC(C)CC1O` (stereo not drawn), the Potency entry in assay [1], in assay [2], in assay [3] and in assay [4] was “inactive” in each case.

Turning to `Cc1cc2cc3c(C)cc(=O)oc3c(C)c2o1`, the Potency result in assay [1], in assay [2], in assay [3] and in assay [4] was “inactive” in each case.

Turning to `O=Cc1ccccc1O`, the Potency entry in assay [1], in assay [2] and in assay [4] was “inactive” each time. In addition, the Potency in assay [3] is 35.6 µM (active) and inactive.

In the case of `Brc1nc2ccccc2s1`, the Potency entry in assay [1], in assay [2], in assay [3] and in assay [4] was “inactive” each time.

`CC(=O)O[C@]1(C(C)=O)CC[C@H]2[C@@H]3C=C(Cl)C4=CC(=O)CC[C@]4(C)[C@H]3CC[C@@]21C`: the Potency entry in assay [1], in assay [2], in assay [3] and in assay [4] was “inactive” each time.

On to `Cc1ccc(Cl)cc1N`, for which the Potency result in assay [1], in assay [2], in assay [3] and in assay [4] was “inactive” in each case.

For `O=C(O)c1cc(=O)[nH]c(=O)[nH]1`, the Potency result in assay [1], in assay [2], in assay [3] and in assay [4] was “inactive” in each case.

Turning to `Cc1cccc(OCC(O)CNC(C)(C)C)c1C` (stereo not drawn), the Potency result in assay [1], in assay [2], in assay [3] and in assay [4] was “inactive” throughout.

As to `Cc1cc(C(C)(C)C)c(O)c(C)c1CC1=NCCN1`, the Potency result in assay [1], in assay [2], in assay [3] and in assay [4] was “inactive” throughout.

Consider `C1CCCNCC1`, for which the Potency result in assay [1], in assay [2], in assay [3] and in assay [4] was “inactive” each time.

As to `CN1C(C(=O)Nc2ccccn2)=C(O)c2ccccc2S1(=O)=O`, the Potency entry in assay [1], in assay [2], in assay [3] and in assay [4] was “inactive” in each case.

Consider `Nc1c(S(=O)(=O)O)cc(Br)c2c1C(=O)c1ccccc1C2=O`, for which the Potency entry in assay [1], in assay [2], in assay [3] and in assay [4] was “inactive” throughout.

For the compound `C=C(C)c1cccc(C(C)(C)N=C=O)c1`, the Potency result in assay [1], in assay [2], in assay [3] and in assay [4] was “inactive” throughout.

With `CC(=O)OC1CCC(C(C)(C)C)CC1` (stereo not drawn), the Potency result in assay [1], in assay [2], in assay [3] and in assay [4] was “inactive” throughout.

As to `CC(C)CC(C)(N)C#N` (stereo not drawn), the Potency entry in assay [1], in assay [2], in assay [3] and in assay [4] was “inactive” each time.

On to `COC(=O)C(C)Oc1ccc(Oc2ncc(C(F)(F)F)cc2Cl)cc1` (stereo not drawn), for which the Potency entry in assay [1], in assay [2], in assay [3] and in assay [4] was “inactive” in each case.

For the compound `O=C(O[C@@H](C(=O)O)[C@@H](OC(=O)c1ccccc1)C(=O)O)c1ccccc1`, the Potency entry in assay [1], in assay [2], in assay [3] and in assay [4] was “inactive” throughout.

Regarding `CNCCCC12CCC(c3ccccc31)c1ccccc12`, the Potency entry in assay [1], in assay [2], in assay [3] and in assay [4] was “inactive” each time.

In the case of `NC(=S)NNC(N)=S`, the Potency result in assay [1], in assay [2], in assay [3] and in assay [4] was “inactive” throughout.

Take `CC(=O)NNC(C)=O`: the Potency entry in assay [1], in assay [2], in assay [3] and in assay [4] was “inactive” each time.

Consider `Clc1nc(C(Cl)(Cl)Cl)c(Cl)c(Cl)c1Cl`, for which the Potency entry in assay [1], in assay [2], in assay [3] and in assay [4] was “inactive” each time.

On to `O=C(Cn1ccnc1[N+](=O)[O-])NCc1ccccc1`, for which the Potency entry in assay [1], in assay [2], in assay [3] and in assay [4] was “inactive” each time.

For `NC(=O)c1nc(-c2cccc(-c3cc(F)ccc3OCC(F)(F)C(F)(F)F)c2)n[nH]1`, the Potency entry in assay [1], in assay [2], in assay [3] and in assay [4] was “inactive” throughout.

As to `CCCCCCCC/C=C\CCCCCCCCOCCO`, the Potency result in assay [1], in assay [2], in assay [3] and in assay [4] was “inactive” in each case.

For the compound `COc1ccc(C(=O)CC(=O)c2ccc(C(C)(C)C)cc2)cc1`, the Potency result in assay [1], in assay [2], in assay [3] and in assay [4] was “inactive” throughout.

For `N#CCCN(CCO)CCO`, the Potency entry in assay [1], in assay [2], in assay [3] and in assay [4] was “inactive” each time.

Regarding `CC(=O)OC(C)OC(=O)C(C)c1ccc(-c2ccccc2)c(F)c1` (stereo not drawn), the Potency result in assay [1], in assay [2], in assay [3] and in assay [4] was “inactive” in each case.

With `OCCCc1ccccc1`, the Potency result in assay [1], in assay [2], in assay [3] and in assay [4] was “inactive” each time.

With `CCCCC(CC)COCC1CO1` (stereo not drawn), the Potency entry in assay [1], in assay [2], in assay [3] and in assay [4] was “inactive” in each case.
